In PubChem BioAssay (EPA / NIEHS):
Inconclusive results are not listed. Active and inactive are the calls of the source. The calls were made as follows, unless noted: active = hit-call score of the fitted dose curve at least 0.9, where 1 is the maximum; inactive = score below 0.9.

Legend:
[1] = IUF_NPC1_viability_72hr: Viability Assessment at 72 hours in the Leibniz Research Institute for Environmental Medicine (IUF) Neural Progenitor Cell Proliferation Assay (NPC1) (AID 2284209)
Method in brief: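 Three-day continuous exposure of human neural progenitor spheres under EGF/FGF-driven proliferation; cell viability scored by alamar blue signal versus DMSO.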

[2] = CCTE_Mundy_HCI_Cortical_Synap_Neur_Matur_NeuriteSpotCountPerNeuriteLength: CCTE's Synaptogenesis and Neurite Maturation Assay in rat cortical cells for Neurite Spot Count per Neurite Length, Mundy Lab (AID 2284210)
Method in brief: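 Neurite-associated synapse density (synaptophysin puncta per unit neurite length) is measured by fluorescence high-content imaging in rat cortical cultures treated from DIV 7 and fixed at DIV 12, with DMSO as negative control.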

[3] = CCTE_Mundy_HCI_Cortical_Synap_Neur_Matur_BPCount: CCTE's Synaptogenesis and Neurite Maturation Assay in rat cortical cells for Branch Point Count, Mundy Lab (AID 2284211)
Method in brief: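 In this multiplexed morphology assay, cortical cells from rat receive chemicals at DIV 7 and are fixed at DIV 12, then immunostained and imaged; branch points are counted, with DMSO as baseline.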

[4] = CCTE_Mundy_HCI_Cortical_NOG_NeuriteCount: CCTE's Neurite Outgrowth Assay in rat cortical cells for Neurite Count, Mundy Lab (AID 2284212);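 also: cells fixed about two days after chemical exposure began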
Method in brief: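 Rat cortical primary cells; compound added 2 h post-plating, 1/10 dilution of working solution. Anti-betaIII-tubulin/AF488 ICC; ArrayScan neurite count vs DMSO.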

[5] = CCTE_Mundy_HCI_Cortical_NOG_NeuriteLength: CCTE's Neurite Outgrowth Assay in rat cortical cells for Neurite Length, Mundy Lab (AID 2284213)
Method in brief: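 First, rat primary cortical cells were plated and, 2 h later, given test chemical as a 1/10 dilution. Finally, βIII-tubulin immunostaining enabled automated imaging of neurite length.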

[6] = CCTE_Mundy_HCI_Cortical_Synap_Neur_Matur_NeuriteLength: CCTE's Synaptogenesis and Neurite Maturation Assay in rat cortical cells for Neurite Length, Mundy Lab (AID 2284214)
Method in brief: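 DMSO-normalised neurite length, from high-content imaging of anti-MAP2-stained rat cortical cells fixed at DIV 12. Glia were suppressed with AraC (DIV 5) before chemical exposure from DIV 7.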

[7] = CCTE_Mundy_HCI_Cortical_Synap_Neur_Matur_NeuriteSpotCountPerNeuron: CCTE's Synaptogenesis and Neurite Maturation Assay in rat cortical cells for Neurite Spot Count per Neuron Count, Mundy Lab (AID 2284215)
Method in brief: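 High-content imaging counts synaptophysin puncta along MAP2-labelled neurites per neuron after chemical exposure of rat cortical cells from DIV 7 to termination at DIV 12 (AraC added DIV 5). Loss of signal relative to DMSO.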

[8] = CCTE_Mundy_HCI_Cortical_Synap_Neur_Matur_NeuriteCount: CCTE's Synaptogenesis and Neurite Maturation Assay in rat cortical cells for Neurite Count, Mundy Lab (AID 2284222);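 also: exposure from day 7 to day 12 in vitro with readout at day 12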
Method in brief: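 Chemical exposure runs DIV 7–12 in rat cortical cultures, glia suppressed by AraC at DIV 5; measurement is at DIV 12. Imaging-derived neurite counts are fitted against DMSO baseline.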

[9] = CCTE_Mundy_HCI_Cortical_Synap_Neur_Matur_CellBodySpotCount: CCTE's Synaptogenesis and Neurite Maturation Assay in rat cortical cells for Cell Body Spot Count, Mundy Lab (AID 2284223)
Method in brief: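 High-content imaging counts synaptophysin puncta on neuronal cell bodies per neuron after MAP2/synaptophysin immunostaining. Rat primary cortical cells, glia arrested with AraC at DIV 5, were exposed DIV 7–12; signal decrease measured against DMSO.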

[10] = UKN2_HCS_IMR90_cell_viability: Viability Assessment in the University of Konstanz (UKN) Leist Lab Neural Crest Cell Migration Assay in human induced IMR90 Pluripotent Stem Cells (UKN2) (AID 2284233);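 also: viability of neural crest cells differentiated from IMR90 iPSC measured by calcein-AM fluorescence imaging; cells exposed to compound for 24 h after a 24 h migration phase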
Method in brief: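 cMINC format, iPSC-derived neural crest (IMR90); 24 h migration (EGF/FGF, N2-S), then 24 h toxicant. Calcein-AM/H-33342 stain 30 min; fluorescence intensity by HCS; DMSO-normalised, bidirectional fitting.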

[11] = CCTE_Mundy_HCI_Cortical_NOG_BPCount: CCTE's Neurite Outgrowth Assay in rat cortical cells for Branch Point Count, Mundy Lab (AID 2284237)
Method in brief: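 Measured 50.33 h after dosing, this morphology endpoint uses rat primary cortical cultures labelled for betaIII-tubulin. Branch points are quantified by high-content imaging, with DMSO as negative control and baseline.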

[12] = IUF_NPC2c_oligodendrocyte_migration_120hr: Leibniz Research Institute for Environmental Medicine (IUF) 120-hour Neural Progenitor Cell Migration Assay for Oligodendrocyte Migration (NPC2c) (AID 2284297);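 also: O4-positive oligodendrocyte migration distance divided by radial glia migration distance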
Method in brief: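 Exposure runs 5 days from differentiation onset at 37C, seven concentrations plus solvent control, DMSO at most 0.1%, applied to primary hNPC spheres on laminin. After fixation, O4 immunostaining gives oligodendrocyte distance from the sphere core, relative to radial glia migration.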

[13] = IUF_NPC2a_radial_glia_migration_120hr: Leibniz Research Institute for Environmental Medicine (IUF) 120-hour Neural Progenitor Cell Migration Assay for Radial Glia Migration (NPC2a) (AID 2284298)
Method in brief: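 Migration distance in um, sphere core edge to migration-area edge, derived by nuclei-density algorithm from Hoechst images after 120 h compound exposure. Primary hNPC spheres differentiated on poly-D-lysine/laminin in N2 medium, 37C; medium half-replaced day 3.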

[14] = IUF_NPC2a_radial_glia_migration_72hr: Leibniz Research Institute for Environmental Medicine (IUF) 72-hour Neural Progenitor Cell Migration Assay for Radial Glia Migration (NPC2a) (AID 2284299)
Method in brief: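 Spheres of human primary neural progenitors migrate on poly-D-lysine/laminin under compound exposure at 37C, 5% CO2. The 72 h radial glia migration distance comes from brightfield images, measured manually.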

[15] = IUF_NPC2b_neuronal_migration_120hr: Leibniz Research Institute for Environmental Medicine (IUF) 120-hour Neural Progenitor Cell Migration Assay for Neuron Migration (NPC2b) (AID 2284300)
Method in brief: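 TUBB3-positive neurons are imaged after 120 h of differentiation, and their mean distance from the sphere edge is normalised to radial glia migration. Single 0.3 mm fetal hNPC spheres on poly-D-lysine/laminin received 7 compound concentrations, ≤0.1% DMSO, refreshed at day 3.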

[16] = IUF_NPC3_neuronal_differentiation_120hr: Leibniz Research Institute for Environmental Medicine (IUF) 120-hour Neuronal Differentiation Assay (NPC3) (AID 2284301)
Method in brief: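 Neuronal differentiation of primary human neural progenitors measured by high-content imaging: percent TUBB3+ of Hoechst+ nuclei within migrated area at 120 h, seven-point serial dilution plus solvent control, gain or loss relative to DMSO.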

[17] = IUF_NPC4_neurite_length_120hr: Leibniz Research Institute for Environmental Medicine (IUF) 120-hour Neuronal Morphology Assay for Neurite Length (NPC4) (AID 2284302)
Method in brief: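 Neurons from differentiating human fetal neural progenitor spheres are scored for average neurite length after five days of compound exposure. Fitting uses DMSO as negative control.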

[18] = IUF_NPC5_oligodendrocyte_differentiation_120hr: Leibniz Research Institute for Environmental Medicine (IUF) 120-hour Oligodendrocyte Differentiation Assay (NPC5) (AID 2284304; active = hit-call score of the fitted dose curve at least 0.9, where 1 is the maximum;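 also: primary human fetal neural progenitor spheres plated to migrate and differentiate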)
Method in brief: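 Oligodendrocyte differentiation scored as O4-positive cells, found by CNN image analysis, as percent of Hoechst-stained nuclei in the migration area. Scoring followed 5 days of exposure of plated hNPC neurospheres differentiating in DMEM/F12 N2 medium at 37C, with compound refreshed at day 3.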

[19] = IUF_NPC4_neurite_area_120hr: Leibniz Research Institute for Environmental Medicine (IUF) 120-hour Neuronal Morphology Assay for Neurite Area (NPC4) (AID 2284305; active = hit-call score of the fitted dose curve at least 0.9, where 1 is the maximum)
Method in brief: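 Endpoint at 120 h: automated imaging of TUBB3/Hoechst-stained differentiating human neural progenitor spheres, neurite area per neuron from skeletonization. DMSO solvent control, not above 0.1%, set the baseline; medium was half-replaced on day 3.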

[20] = IUF_NPC2-5_cytotoxicity_72hr: Cytotoxicity Assessment at 72 hours in the Leibniz Research Institute for Environmental Medicine (IUF) Neural Progenitor Cell Migration and Differentiation Assay for Cytotoxicity (NPC2-5) (AID 2284306; active = hit-call score of the fitted dose curve at least 0.9, where 1 is the maximum;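 also: LDH release into supernatant measured by resorufin fluorescence marking membrane damage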)
Method in brief: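 Primary human neural progenitor spheres migrate and differentiate on laminin. Compound is present from the start of differentiation, with DMSO kept at or below 0.1%. At 72 h, supernatant LDH is quantified fluorometrically, with values fitted in the positive direction.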

[21] = IUF_NPC2-5_cytotoxicity_120hr: Cytotoxicity Assessment at 120 hours in the Leibniz Research Institute for Environmental Medicine (IUF) Neural Progenitor Cell Migration and Differentiation Assay (NPC2-5) (AID 2284307; active = hit-call score of the fitted dose curve at least 0.9, where 1 is the maximum)
Method in brief: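 Membrane-integrity loss measured as LDH activity in medium supernatant via resazurin-to-resorufin fluorescence after 120 h exposure. hNPC spheres from GW 16-19 fetal cortex differentiated on poly-D-lysine/laminin, 37C, medium half-refreshed day 3; seven concentrations, DMSO max 0.1%.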

[22] = IUF_NPC2-5_cell_number_120hr: Cell Number Assessment at 120 hours in the Leibniz Research Institute for Environmental Medicine (IUF) Neural Progenitor Cell Migration and Differentiation Assay (NPC2-5) (AID 2284308);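 also: count of Hoechst-stained nuclei in migration zone around plated human neural progenitor spheres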
Method in brief: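 Counting of all Hoechst-stained nuclei in the migration area at 120 h, versus DMSO control. Primary hNPC spheres differentiated on poly-D-lysine/laminin in N2 medium at 37C, dosed from day 0 (7 concentrations, DMSO ≤0.1%), half-refed day 3.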

[23] = IUF_NPC2-5_viability_120hr: Viability Assessment at 120 hours in the Leibniz Research Institute for Environmental Medicine (IUF) Neural Progenitor Cell Migration and Differentiation Assay (NPC2-5) (AID 2284312)
Method in brief: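 Human fetal (GW 16-19) neural progenitor spheres of 0.3 mm were plated on poly-D-lysine/laminin in N2 differentiation medium and exposed from day 0 for 120 h, with half-medium refresh at day 3. Viability was read as alamar blue resazurin-to-resorufin fluorescence against DMSO.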

[24] = CCTE_Mundy_HCI_iCellGluta_NOG_NeuriteLength: CCTE's Neurite Outgrowth Assay in iCellGluta cells for Neurite Length, Mundy Lab (AID 2284318; active = hit-call score of the fitted dose curve at least 0.9, where 1 is the maximum)
Method in brief: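 Automated high-content imaging of betaIII-tubulin (Alexa Fluor-488) and Hoechst-stained cells gave neurite length, normalized to the DMSO baseline.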

[25] = IUF_NPC1_cytotoxicity_72hr: Cytotoxicity Assessment at 72 hours in the Leibniz Research Institute for Environmental Medicine (IUF) Neural Progenitor Cell Proliferation Assay (NPC1) (AID 2284332; active = hit-call score of the fitted dose curve at least 0.9, where 1 is the maximum;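 also: rising LDH signal means more cytotoxicity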)
Method in brief: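 Readout is fluorescence from LDH-dependent resazurin conversion, sampled from culture medium after compound contact lasting 72 h. Each well holds one 0.25-0.35 mm human progenitor sphere kept at 37C, 5% CO2 with EGF and FGF.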

[26] = CCTE_Mundy_HCI_iCellGluta_NOG_NeuronCount: CCTE's Neurite Outgrowth Assay in iCellGluta cells for Neuron Count, Mundy Lab (AID 2284340; active = hit-call score of the fitted dose curve at least 0.9, where 1 is the maximum;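 also: cells fixed about 48 h after compound addition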)
Method in brief: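 Neuron count read by automated high-content imaging of Hoechst 33342 and betaIII-tubulin/Alexa Fluor-488 labelling in human iPSC glutamatergic neurons. Activity fitted relative to DMSO.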

[27] = CCTE_Mundy_HCI_iCellGluta_NOG_NeuriteCount: CCTE's Neurite Outgrowth Assay in iCellGluta cells for Neurite Count, Mundy Lab (AID 2284342; active = hit-call score of the fitted dose curve at least 0.9, where 1 is the maximum;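 also: chemical exposure about 48 hours starting 2 hours after plating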)

Measured: AC50

[Cl-].[Cl-].[NH2-].[NH2-].[Pt+4]
active: [3] 0.029 µM | [16] 9.95 µM | [17] 33.2 µM | [20] 34.7 µM | [22] 28.4 µM | [24] 26 µM | [26] 85.7 µM | [27] 70 µM
inactive: all other assays above
